# Screening data: PubChem, National Center for Advancing Translational Sciences (NCATS)
# Nrf2 ARE act = activates Nrf2 signaling | AREc32 ARE-luciferase reporter (MCF7-derived line), luminescence, 24 h | Potency, µM (titrated, usually from 46.1 µM), for the others: at the highest dose activation, most hits filed as activators | 0.31% of 410,000 active; also: potency is read from the fitted curve at half-maximal effect; % of control where 0% means no effect; nearly all actives have a fitted effect of over 65% in size
#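 ARE activation measured as luciferase luminescence (Steady-Glo, 30 min RT) in AREc32_Fluc cells after 24 hr compound exposure at 37 deg C, 5% CO2; cells seeded overnight at 1000/well in OPTI-MEM, 5% FBS.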
# Nrf2 inh = Nrf2 pathway inhibition; 2.1% of 360,000 active; A549 ARE-Fluc reporter, luciferase luminescence, 18-24 h; Potency, µM (series often up to 46 µM), for the others: at the top dose activity change, negative = inhibition, hits mostly inhibitors; also: potency is read from the fitted curve at half-maximal effect; % is scaled to controls: 0 for no effect and ±100 for the full control effect; nearly all actives have a fitted effect of over 60% in size
#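 A549 ARE_Fluc cells (5000/well, 5% FBS OPTI-MEM) pre-incubated 2 h, then treated with compounds 18-24 h at 37C/5% CO2 in concentration-response. CellTiter-Fluor viability read first; BugLite luciferase luminescence after 15 min at room temperature gives Nrf2 activity.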
# A549 tox = kills or reduces viability of A549 cells in Nrf2 counter-screen | Potency, µM (top dose mostly 46 µM), inactives show top-dose activity change, negative = cytotoxicity, usual class: inhibitors | AID 504648 | 0.16% of 390,000 active | A549 ARE-Fluc cells, CellTiter-Fluor viability, 18-24 h; also: potency is read from the fitted curve at half-maximal effect; % is scaled to controls: 0 for no effect and ±100 for the full control effect
#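 Cytotoxicity counterscreen: CellTiter-Fluor fluorescence was measured in A549 ARE_Fluc cells after 18-24 h of compound exposure in a concentration series. The subsequent BugLite luminescent read reports ARE-luciferase activity.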
# LDHA block = inhibitors of human lactate dehydrogenase A; P00338; activity change, % (values are at about 110 or 230 µM); 0.15% of 480,000 active; AID 1347041; purified LDHA, NADH/diaphorase-resazurin fluorescence; hits give low values; in the data active = activity change below about -30%; inconclusive = mostly about -25% to -30%;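 also: plate controls were DMSO wells for no effect and wells without enzyme for full effect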
#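 Human LDH5 (2 nM) was incubated with 0.06 mM NADH and 0.2 mM pyruvate for 5 min at room temperature in Tris pH 7.4. Remaining NADH was coupled through diaphorase/resazurin, and resorufin fluorescence was read at 0 and 20 min.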
# 12-LOX inh = inhibitors of human 12S-lipoxygenase ALOX12; purified 12hLO, xylenol orange hydroperoxide absorbance; Potency, µM (series often up to 108 µM), for the others: at the top dose activity change, negative = inhibition, actives largely listed as inhibitors; 1.1% of 580,000 active; P18054; also: potency is read from the fitted curve at half-maximal effect; % is scaled to controls: 0 for no effect and ±100 for the full control effect
# Target sequence (P18054 whole entry, looked up): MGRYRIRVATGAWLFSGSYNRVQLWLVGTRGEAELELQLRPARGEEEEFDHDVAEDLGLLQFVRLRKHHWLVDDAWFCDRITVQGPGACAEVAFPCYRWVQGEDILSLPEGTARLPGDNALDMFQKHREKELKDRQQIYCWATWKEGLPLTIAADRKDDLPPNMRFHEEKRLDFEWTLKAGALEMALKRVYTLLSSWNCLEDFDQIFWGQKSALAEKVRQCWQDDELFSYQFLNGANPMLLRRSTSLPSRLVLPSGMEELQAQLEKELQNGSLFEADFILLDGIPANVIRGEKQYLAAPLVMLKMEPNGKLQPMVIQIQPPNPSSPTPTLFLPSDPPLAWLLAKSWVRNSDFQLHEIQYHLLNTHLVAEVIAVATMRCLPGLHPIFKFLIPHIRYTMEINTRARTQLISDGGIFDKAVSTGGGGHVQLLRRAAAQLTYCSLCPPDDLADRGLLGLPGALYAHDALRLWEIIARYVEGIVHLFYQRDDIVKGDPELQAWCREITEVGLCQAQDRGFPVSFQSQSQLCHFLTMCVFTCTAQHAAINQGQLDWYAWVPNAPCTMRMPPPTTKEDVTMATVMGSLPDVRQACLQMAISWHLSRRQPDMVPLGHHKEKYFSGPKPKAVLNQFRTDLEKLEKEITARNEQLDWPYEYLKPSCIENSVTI
#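 Purified human 12hLO at 150 nM in 25 mM Hepes, 0.01% Triton X-100, pH 7.0, preincubated 15 min at room temperature with compound. Reaction started with 40 uM arachidonic acid, 30 min at room temperature. Hydroperoxide measured by Fe-xylenol orange, 573/405 nm absorbance ratio.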
# mIDH1 inhibitor = inhibitors of human mutant IDH1 R132H; O75874; IDH1-R132H enzyme, NADPH consumption, diaphorase/resazurin fluorescence; Potency, µM (highest dose often 76.6 µM), for the others: at the top dose activity change, negative = inhibition, usual class: inhibitors; 0.093% of 390,000 active; also: potency is read from the fitted curve at half-maximal effect; % is scaled to controls: 0 for no effect and ±100 for the full control effect; nearly all actives have a fitted effect of over 65% in size
#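 IDH1-R132H (0.5 ug/mL) preincubated 30 min with compound, then NADPH (0.016 mM) and alpha-KG (2 mM) added; 80 min at RT, pH 7.5. Remaining NADPH coupled via diaphorase/resazurin to fluorescence (540/590 nm); concentration-response curves normalized to no-enzyme control.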
# Active calls of the source: *; ? = inconclusive; / = no result given; [ ] = remark or other dose. A selection: hits, their analogues and other compounds. The true share with any hit is near 2.7%. Unless noted, calls follow the shape of the dose curve; as a rule, active = well fitted curve in the direction sought with a large enough effect; inconclusive = small, poorly fitted or top-dose-only effect, or another doubt; inactive = no such curve, though single readings can be large; an effect the other way counts as inactive or inconclusive.
SMILES,Nrf2 ARE act,Nrf2 inh,A549 tox,LDHA block,12-LOX inh,mIDH1 inhibitor
COc1cc2c(cc1OC1CCCC1)NC(=O)C21CCN(c2ccc(C#N)cn2)CC1,/,/,/,/,-5%[176 µM],/
COc1ccc(CCNCc2ccccc2)cc1,-1%,-3%,0%,-19,?,-9%
O=C(CCCc1nc(-c2ccc(Cl)cc2)no1)NCC1CCCO1 (stereo not given),0%,13µM*,-5%,-3,0%,1%
O=C1NC(=O)N(c2ccc3c(c2)OCO3)C(=O)/C1=C/c1cccs1,6%,-1%,1%,-6,?,0%
Cc1cc(C(=O)N2[C@H]3CC[C@@H]2c2cnc(-c4ccc(F)cc4)nc2C3)nn1C,/,/,/,/,-18%,/
Cc1ccc(/C=C2/C(=O)NC(=O)N(Cc3ccc(F)cc3)C2=O)o1,/,/,/,/,9%,/
Cc1cc(/C=C2\C(=O)NC(=O)N(c3ccc(Cl)cc3)C2=O)c(C)n1-c1sc2c(c1C#N)CCCC2,9%,2%,1%,-2,11µM*,-9%
Cc1ccccc1-n1c(/C=C/c2c(C)[nH]c3ccccc23)nc2ccccc2c1=O,-2%,21µM*,?,-6,2%,16%
[Hg+][c]1ccccc1,/,/,/,-62*,/,/
C[N+]1(C)C2CCC1CC(OC(=O)c1ccco1)C2 (stereo not given),0%,-12%,-6%,-19,0%,-5%
COC(=O)C1=C(c2ccc(OCc3ccccc3)cc2)C[C@@H]2CC[C@H]1N2C(=O)NCc1cccc(OC)c1,-1%,23µM*,-12%,1,-8%,0%
N[C@@H](Cc1ccc(Oc2cc(I)c(O)c(I)c2)c(I)c1)C(=O)O,/,/,/,/,5.1µM*,/
O=c1c2ccccc2nc(/C=C/c2ccccc2F)n1-c1ccccc1O,?,-27%,1%,-5,11µM*,26%
O=C1NCCOCCN[C@H]2CCC[C@@H]12,/,/,/,/,45%,/
COc1cc(/C=C2\C(=O)NC(=O)N(c3ccccc3)C2=O)cc(OC)c1O,0%,9%,3%,53,?,-3%
O=C(c1onc2ccccc12)N1CCC2(CCCNC2)C1 (stereo not given),/,/,/,/,13%,/
CCCC1=Nc2cc(C(=O)NCCc3ccc(OCC)cc3)ccc2Sc2ccccc21,0%,?,-6%,0,-22%,-8%
COc1cccc(-n2c(/C=C\c3ccc(Cl)cc3)nc3ccccc3c2=O)c1,-1%,4%,2%,-4,-11%,-10%
CCN(CCCl)c1cc(CN(C)C)cc(NC(=O)c2ccc(C(=O)Nc3cc(CN(C)C)cc(N(CC)CCCl)c3)cc2)c1,-3%,2.9µM*,13µM*,5,?,0%
CC(C)c1oc(=O)cc2c1[C@@H](O)[C@H]1OC(=O)[C@@]3(C)C[C@@H](O)[C@@H](O)[C@@]2(C)C13 (stereo not given in full),-2%,18µM*,?,-5,?,7%
COc1ccc(CNC(C)Cc2ccccc2)cc1 (stereo not given),/,/,/,3,8%,/
Cc1ccc(NC(=O)N(Cc2ccc3c(c2)OCO3)C2CCN(Cc3ccccc3)CC2)cc1C,11%,25%,-18%,1,1%,20%
CC[C@H]1CN2CC[C@H]1C[C@@H]2CNC(=O)CCC(=O)O,/,/,/,/,8%[176 µM],/
O=C(C1CCCN(S(=O)(=O)c2cccc3nsnc23)C1)N1CCC2(CC1)OCCO2 (stereo not given),0%,6%,0%,-4,290%[57.4 µM],2%
COc1cccc(CC(=O)N2[C@H]3CC[C@@H]2c2cnc(-c4ccc(F)cc4)nc2C3)c1,/,/,/,/,29%,/
SMILES,Nrf2 ARE act,Nrf2 inh,A549 tox,LDHA block,12-LOX inh,mIDH1 inhibitor
CC(C)NC(=O)OC[C@H]1C[C@@H]2CCN1C[C@@H]2c1cc(C2CCCC2)nc(-c2ccncc2)n1,/,/,/,/,28µM*,/
C#C[C@H]1CN2CC[C@H]1C[C@@H]2CNC(=O)COC,/,/,/,/,36%[176 µM],/
Cc1nc(-c2ccccc2Br)cc([C@H]2CN3CC[C@H]2C[C@@H]3CNC(=O)c2cccs2)n1,/,/,/,/,35µM*,/
COc1ccc(-c2nc3ccccc3c(=O)n2-c2ccc(OC)cc2)cc1,0%,-6%,2%,-1,-10%,4%
CN1C(=O)/C(=C/c2ccc(Cl)s2)C(=O)NC1=S,0%,?,-13%,-4,4.5µM*,-9%
COc1ccc([C@@H]2CN(C(=O)Cc3nonc3C)[C@@H]3C4CCN(CC4)[C@@H]32)cc1,/,/,/,/,2%,/
CCn1cc2nc(SCc3c(F)cccc3Cl)n(CCc3ccccc3)c(=O)c2n1,-1%,?,-24%,-4,-34%,-7%
CN(C(=O)Oc1cccc2cccnc12)c1ccccc1,0%,5%,0%,4,5%,4%
CC(O)C1C=CC=CC(=O)OC2CC3OC4C5OC5(C)C(O)CC4(COC(=O)C(O)C(C)CCO1)C2(C)C31CO1 (stereo not given),-2%,0.26µM*,/,-6,2%,3%
CC(CNC(=O)c1ccc(CSc2nc3ccncc3n2Cc2ccc(F)cc2)cc1)c1ccccc1 (stereo not given),3%,23µM*,-9%,0,-5%,-15%
Cn1c(=O)oc2cc(NC(=O)CCl)ccc21,7.9µM*,?,-28%,-1,0%,-16%
O=S(=O)(Cc1ccc(F)cc1)C(c1ccc(F)cc1)c1ccc(F)cc1,/,/,/,5,1%,/
O=c1c2ccccc2sn1-c1ccc(Cl)cc1,?,/,/,-52*,0.25µM*,7%
O=C(c1ccco1)N1C[C@@H]2C[C@H](C1)c1c(-c3cccnc3)ccc(=O)n1C2,/,/,/,/,53%[176 µM],/
Cc1sc2ncnc(N3CCN(S(=O)(=O)c4ccc(Br)cc4)CC3)c2c1C,0%,12µM*,-7%,-3,346%,6%
Cc1ccc(CN2C(=O)c3ccccc3Sc3ccc(C(=O)N4CCC5(CC4)OCCO5)cc32)cc1,-1%,/,-11%,-3,0%,-27%
CC(C)(O)C1OC2CCC3(C)C(O)(CCC4Cc5c([nH]c6ccccc56)C43C)C2=CC1=O (stereo not given),/,/,/,/,16%,/
CCOc1ccc(CCNC(=O)c2cnc3sc(N4CCCC4)nn3c2=O)cc1,-1%,12µM*,-15%,-2,?,-3%
COc1ccc(N2C(=O)NC(=O)/C(=C/c3cccc(OC(=O)c4cccs4)c3)C2=O)cc1Cl,0%,8%,-3%,-4,35µM*,1%
